Nrf2 block: inhibitors of Nrf2 signaling; A549 ARE-Fluc reporter, luciferase luminescence, 18-24 h; Potency, µM (titrated, usually from 46 µM), hits mostly inhibitors; 360,000 tested, 2.1% active; AID 504444; further: nearly all actives have a fitted effect of over 60% in size
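Two sequential reads on A549 ARE_Fluc cells exposed to compound for 18-24 h: a CellTiter-Fluor fluorescence read for viability, then a luciferase luminescence read for Nrf2/ARE activity.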
A549 tox: counter-screen for Nrf2 inhibitors: cytotoxicity in A549 cells; A549 ARE-Fluc cells, CellTiter-Fluor viability, 18-24 h; Potency, µM (top dose mostly 46 µM), usual class: inhibitors; 390,000 tested, 0.16% active
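Cytotoxicity counterscreen: CellTiter-Fluor fluorescence was measured in A549 ARE_Fluc cells after 18-24 h of compound exposure in a concentration series. The subsequent BugLite luminescent read reports ARE-luciferase activity.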
12-LOX inh: blocks human arachidonate 12S-lipoxygenase; P18054; purified 12hLO, xylenol orange hydroperoxide absorbance; AID 1671190; Potency, µM (titrated, usually from 108 µM), usual class: inhibitors; 580,000 tested, 1.1% active
Target sequence (P18054 whole entry, looked up): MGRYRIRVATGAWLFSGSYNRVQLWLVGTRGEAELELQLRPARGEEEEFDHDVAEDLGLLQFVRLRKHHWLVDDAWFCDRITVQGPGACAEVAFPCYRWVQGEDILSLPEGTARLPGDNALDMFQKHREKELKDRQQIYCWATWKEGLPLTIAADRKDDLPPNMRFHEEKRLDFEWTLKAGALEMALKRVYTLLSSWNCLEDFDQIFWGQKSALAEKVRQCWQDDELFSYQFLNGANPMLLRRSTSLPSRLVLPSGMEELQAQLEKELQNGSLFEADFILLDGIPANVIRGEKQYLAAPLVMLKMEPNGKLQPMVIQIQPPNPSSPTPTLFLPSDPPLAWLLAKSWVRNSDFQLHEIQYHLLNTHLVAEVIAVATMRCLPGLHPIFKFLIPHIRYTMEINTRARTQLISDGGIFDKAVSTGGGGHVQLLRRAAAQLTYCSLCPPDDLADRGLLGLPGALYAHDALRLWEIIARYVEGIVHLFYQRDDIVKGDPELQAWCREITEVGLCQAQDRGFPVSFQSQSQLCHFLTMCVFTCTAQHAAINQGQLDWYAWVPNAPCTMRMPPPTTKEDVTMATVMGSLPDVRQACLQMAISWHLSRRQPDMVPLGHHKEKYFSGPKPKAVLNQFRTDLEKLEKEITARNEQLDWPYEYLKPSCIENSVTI
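Purified human 12hLO (150 nM final) in 25 mM Hepes, 0.01% Triton X-100, pH 7.0 was preincubated 15 min at room temperature with compound. Then 40 uM arachidonic acid was added, 30 min. Hydroperoxide was read by Fe-XO absorbance ratio 573/405 nm.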
LDHA inh: blocks human lactate dehydrogenase A | purified LDHA, NADH/diaphorase-resazurin fluorescence; stronger effect = lower value | P00338 | AID 1347041 | activity change, % (values are at about 110 or 230 µM) | 480,000 tested, 0.15% active; in the data active means activity change below about -30%; inconclusive means mostly about -25% to -30%
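Resorufin fluorescence (ex540/em590), read at 0 and 20 min after diaphorase/resazurin addition, reports the NADH left after a 5 min room-temperature reaction of 2 nM human LDH5 with 0.06 mM NADH and 0.2 mM pyruvate.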
Nrf2 activator: Nrf2 pathway activation; 410,000 tested, 0.31% active; Potency, µM (top dose mostly 46.1 µM), actives largely listed as activators; AREc32 ARE-luciferase reporter (MCF7-derived line), luminescence, 24 h; AID 624171; further: nearly all actives have a fitted effect of over 65% in size
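Reporter line AREc32 (ARE-Fluc), seeded overnight in OPTI-MEM with 5% FBS; compound pin-transferred, 24 hr at 37 deg C, 5% CO2; luminescent read-out.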
ERG Ets-DNA blk: inhibitors of human ERG Ets domain-DNA interaction; AID 624246; 370,000 tested, 0.028% active; fluorescence polarization, His-ERG Ets domain / labelled DNA; Potency, µM (doses to about 76.9 µM), actives largely listed as inhibitors; active means well fitted inhibition curve with a large enough effect in the polarisation, with a control signal flat; inconclusive means small, poorly fitted or top-dose-only effect, or effect the other way, or a change in a side signal; inactive means no such curve, though single readings can be large or run the other way; the % refers to the polarisation;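 further: polarization taken with two DNA probes labelled with fluorescein and Texas red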
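His-tagged ERG Ets domain (1 uM in the protein solution; 300mM KCl, 50mM Tris-HCl, 1mM EDTA, 1mM DTT, pH 7.5) received compound, then a probe mix of 5 nM fluorescein-DNA and 100nM Texas-615-DNA. Fluorescence polarization was read for both dyes.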
Numbers stand for hits; n = inactive; u = inconclusive; x = not tested or not shown; [ ] = remark or other dose. Only some compounds are listed: those with a hit (about 2.7% of all), similar ones and a draw of the others. Unless noted, the call rests on the fitted dose curve; in most records, active means well fitted curve in the direction sought with a large enough effect; inconclusive means small, poorly fitted or top-dose-only effect, or another doubt; inactive means no such curve, though single readings can be large; an effect the other way counts as inactive or inconclusive.

SMILES | Nrf2 block | A549 tox | 12-LOX inh | LDHA inh | Nrf2 activator | ERG Ets-DNA blk
O=C(CCl)N(Cc1cc(=O)[nH]c2ccccc12)c1ccccc1 | 23.1µM | n | u | n | n | n
CCc1ccc(OCC(=O)NNC(=S)NC(=O)C2CCCCC2)c(Br)c1 | n | n | 7.94µM | n | n | n
Cn1cc(C(=O)c2ccc(Cl)cc2Cl)cc1C(=O)N/N=C(\N)COc1ccc(Cl)cc1 | 13µM | n | n | n | n | n
CC(=O)c1ccc(NS(=O)(=O)c2ccc(C(C)(C)C)cc2)cc1 | 8.2µM | n | n | n | n | n
O=C(c1cccs1)N1C[C@@H](n2cc(C3CC3)nn2)[C@H](O)C[C@@H]1c1ccccc1 | x | x | n | -37 | n | x
CC(=O)Nc1ccc(S(=O)(=O)N2CCN(c3cc4c(cc3[N+](=O)[O-])n(C)c(=O)n4C)CC2)cc1 | 16.4µM | n | n | n | n | n
C=C(C)C[C@H]1CC=C[C@H](CC(=C)C)[N+]1(C)C | x | x | 17.8µM | n | x | x
COc1ccc(/C=C/CN2CCC(n3nccc3NC(=O)C3CC3)CC2)cc1 | n | n | 25.1µM | n | n | n
N#Cc1ccccc1CSc1nnc(N2CCCCC2)n1-c1ccccc1 | x | x | n | n | x | x
CCC/C=C/c1ccc(CN2C(C(C)C)C(=O)N(Cc3cn(Cc4ccco4)nn3)CCS2(=O)=O)cc1 (stereo not given) | x | x | 45µM | n | n | x
N#Cc1ccccc1COc1ccc(/C=C/C(=O)O)cc1 | 2.31µM | n | n | n | n | u
Cc1ccc2oc(C(=O)Nc3ncc(Cc4ccccc4)s3)cc(=O)c2c1 | x | x | n | n | x | x
S=c1[nH]c2cc3ccccc3cc2[nH]1 | u | u | u | n | n | n
CC1CCCCC1NC(=S)Nc1cccc2cnccc12 (stereo not given) | x | x | n | n | x | x
CC(Sc1nc(C2CC2)nc2ccccc12)C(=O)NC(=O)NC(C)(C)C (stereo not given) | x | x | n | n | x | x
COc1ccc(C(c2nnnn2Cc2ccccc2)N2CCN(c3nc4ccccc4s3)CC2)cc1 (stereo not given) | x | n | n | n | n | n
CCN(CC)S(=O)(=O)c1cccc(NC(=S)Nc2cc(C)ccc2C)c1 | x | x | u | n | x | x
NC(=O)c1c(NC(=O)CCCn2cnc([N+](=O)[O-])n2)sc2c1CCCC2 | n | n | 40µM | n | n | n
COC(=O)c1cccc(C(=O)NCCc2ccccc2)c1 | x | x | n | n | x | x
COc1ccc(C(=O)Nc2ccc(-c3ccc(C)o3)cc2)cc1S(=O)(=O)N1CCOCC1 | 18.4µM | u | n | n | n | n
Cc1cccc(S(=O)(=O)NC(=O)C2(C)CCN2C(=O)c2ccccc2CCc2ccccc2)c1 (stereo not given) | x | x | n | n | n | x
CC(=O)C1(C)CCC2C3C=C(C)C4=CC(=O)CCC4(C)C3CCC21C (stereo not given) | u | n | n | n | n | n
CCCc1noc(-c2ccn3c(CNC(=O)c4ccc(F)c(Cl)c4)nnc3c2)n1 | x | x | 50.1µM | x | x | x
O=C(CN1CCN(C(=O)c2ccco2)CC1)Nc1c2c(nc3c1CCC3)CCCC2 | x | n | u | -34.6 | n | n
Cc1ccc(C(=O)c2c(C)c(CCC#N)n3ccccc23)cc1 | x | x | u | n | x | x
SMILES | Nrf2 block | A549 tox | 12-LOX inh | LDHA inh | Nrf2 activator | ERG Ets-DNA blk
COc1ccccc1C1c2c(ncn(-c3ccccc3)c2=N)Oc2ccc3ccccc3c21 (stereo not given) | 23.1µM | 20.6µM | x | n | x | x
Cn1cc(CN2CCC(C(=O)NC(c3ccc(F)cc3)c3ccc4ccccc4n3)CC2)c2ccccc21 (stereo not given) | x | x | 45µM | n | n | x
O=C(CSc1ccc2c(c1)OCCCO2)Nc1ccccc1 | x | x | n | n | x | x
CCCCCCCCCCCCCCCC[n+]1ccc(C(N)=O)cc1 | u | n | 44.7µM | u | n | n
CC(=O)N1CCSc2ccc(S(=O)(=O)Nc3ccccc3C)cc21 | 13µM | n | n | n | n | n
CCCCCCCCn1c(N2CCN(c3cccc(Cl)c3)CC2)nc2c1c(=O)[nH]c(=O)n2C | n | n | n | n | n | n
Fc1ccc(/C=C2\CCCC3=C2N=C2SC=C(c4ccccc4)N2C3c2ccc(F)cc2)cc1 (stereo not given) | x | x | 22µM | n | x | x
N#CC1=C(N)OC2=C(C(=O)CCC2)C1c1ccc(-c2ccc(Br)cc2)o1 (stereo not given) | x | x | u | n | x | x
CCc1cc(Cn2nc(-c3ccccc3)cc2C(=O)NCc2cccs2)on1 | u | n | 8.91µM | n | n | n
O=C(SCc1c(O)c2ccccc2oc1=O)c1ccccc1 | x | x | 28.2µM | n | u | x
Nc1ccsc1C(=O)N1CCC2(CCC(=O)N(CC3CCCO3)C2)CC1 (stereo not given) | x | x | 7.94µM | x | x | x
O=C(O)CCC(=O)C1CC(=O)OC1C(=O)O (stereo not given) | x | x | u | n | x | x
O=C(Nc1ccc(Oc2cccnc2)cc1)c1ccc([N+](=O)[O-])cc1 | n | n | n | n | n | n
CCN(C(=O)c1cccc(C(F)(F)F)c1)C1CC1 | x | x | n | n | x | x
CCOCCCNC(=S)N1CCN(c2nc(-c3ccc(F)cc3)cs2)CC1 | 16µM | n | n | n | n | n
O=C(NCCc1ccccc1)c1cc2cc(F)ccc2[nH]1 | x | x | n | n | x | x
O=C(C1CC1)N1CCC(c2nc(-c3ccc(S(=O)(=O)NCC4CCCO4)cc3)no2)CC1 (stereo not given) | x | n | n | n | n | n
NC(=S)Nc1ccc(S(=O)(=O)c2ccc(NC(N)=S)cc2)cc1 | n | n | 39.8µM | n | n | n
COC(=O)[C@@]1(C)[C@H]2C(=O)N(Cc3ccccc3)C(=O)[C@H]2[C@H]2CN=C(SCc3ccc(C)cc3)N21 | n | n | 39.8µM | n | n | n
N#Cc1ccc(CSc2nnc3c(Cl)cc(C(F)(F)F)cn23)cc1 | x | x | u | n | x | x
CCCc1cc(=O)n(-c2nc3ccccc3s2)[nH]1 | u | n | n | n | n | n
CC(C)c1ccccc1NC(=S)NC(=O)C1CCCCC1 | n | n | 15.8µM | n | n | n
Cc1ccc(NC(=O)C(C)OC(=O)c2ccc(NS(=O)(=O)c3ccc(F)c(F)c3)cc2)cc1 (stereo not given) | u | n | n | n | n | n
Cc1cc(C)c(C(C)NC(=O)Cn2nnn(-c3ccccc3)c2=O)cc1C (stereo not given) | x | x | n | n | x | x
N#C/C(=C/c1ccc(N2CCCCCC2)o1)c1cccc(F)c1 | x | u | u | n | 13µM | n
COc1ccc(CN2C(=O)C(CC(=O)NCCN3CCOCC3)CC(C(=O)N(C)C)=C2C)cc1 (stereo not given) | x | x | n | n | n | x
CCNC(=S)Nc1cc(-c2ccc(Cl)cc2)[nH]n1 | u | n | 5.6µM | n | n | n
Cc1ccc(Nc2c(-c3ccccn3)nc3ccc(Br)cn23)cc1 | n[9.27 µM] | n | n | n | n | n
CC(C)c1cc(N2CCN(C)CC2)n2c(nc3ccccc32)c1C#N | x | x | u | n | x | x
CCN(CC)c1ccc(Nc2cc3n(c(=O)n2)CCc2cc(OC)c(OC)cc2-3)cc1 | 16.4µM | n | u | n | n | n
